Mot1-301 SUMO: SUMOylation pathway inhibition by Mot1-301 growth rescue; S. cerevisiae Mot1-301 growth rescue, ATP luminescence, 38.5C; percent above DMSO median, 100 means doubled; growth rescue, % at 18.8 µM; actives 1% (n = 320,000);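 active = every valid replicate shows activation above 250% relative to neutral control wells; inactive = the rest, any valid replicate at or below 250%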
tim23-1 inh: inhibits growth of tim23-1 mutant yeast; S. cerevisiae tim23-1 growth, BacTiter-Glo luminescence, 24 h; inhibition, % at 20 µM; actives 1.3% (n = 330,000);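 active = growth inhibition of the mutant yeast at or above 50%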;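 note: temperature-sensitive mutant grown at 25 °C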
tim10-1 inh: inhibits growth of tim10-1 mutant yeast. S. cerevisiae tim10-1 ts strain growth, BacTiter-Glo, 24 h. actives 2.2% (n = 330,000). AID 463190. inhibition, % at 20 µM;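 active = inhibition of at least 40%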;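 note: mutant grown at 25 °C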
TIM10 inh: growth inhibitors of TIM10 yeast strain. S. cerevisiae TIM10 strain growth, BacTiter-Glo luminescence, 24 h. inhibition, % at 10 µM. actives 1.4% (n = 330,000). AID 463195;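 active = inhibition of 40% or more at the single tested concentration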;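 note: wild-type TIM10 isogenic control strain grown at permissive 25 °C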
PfHsp90 yeast 2: reduces growth (ATP signal) of yeast expressing P. falciparum Hsp90 | S. cerevisiae expressing PfHsp90, BacTiter-Glo ATP, 48 h; yeast lacking PDR1 and PDR3 efflux regulators | inhibition, % at 9.4 µM | actives 0.32% (n = 310,000) | AID 504621;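 active = every replicate shows inhibition above about 80%, whatever the replicate mean, limit read from the data; inconclusive = mean inhibition reaches the set limit but some replicate falls short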
tim23-1 confirm: confirmation of tim23-1 mutant yeast growth inhibitors | shares compounds with tim23-1 inh | S. cerevisiae tim23-1 growth, BacTiter-Glo luminescence, 24 h | inhibition, % at 20 µM | actives 83% (n = 4,400) | AID 463218;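 active = inhibition above about 39% in either of two replicate wells at 20 µM, limit read from the data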;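 note: temperature-sensitive tim23-1 mutant grown at 25 °C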
Large screens that a line does not name were inactive (follow-up assays come after a bar, where shown). In the library only some 4.4% were active in any assay of this set; here they are far more common.

CCOc1ccccc1NC(=O)C(=O)N/N=C/c1cc(Br)ccc1O	tim23-1 inh 58.8 | tim23-1 confirm 51.1
Cc1ccsc1CNS(=O)(=O)c1ccc(F)cc1	none (no result: PfHsp90 yeast 2)
CCn1c(C)cc(C(=O)CSc2nnc(-c3ccco3)o2)c1C	none
O=C(OCc1ccc(F)cc1)c1cc(=O)c2ccccc2o1	tim23-1 inh 94 | tim23-1 confirm inactive
CCC(C(=O)Nc1ccon1)c1ccccc1 (stereo unspecified)	none
CCc1nc2ccc(C(=O)N3CCN(c4ccccc4)CC3)cc2nc1CC	none
CC1=NN(c2ccccc2)C(=O)/C1=C/c1c(O)n(-c2ccc(F)c(Cl)c2)[nH]c1=O	tim23-1 inh 58 (no result: PfHsp90 yeast 2) | tim23-1 confirm 43
NC(=S)NNc1cc(Cl)cc(Cl)c1	tim23-1 inh 58 | tim23-1 confirm 70
CCCCC(=O)Nc1ccc(NC(=O)c2cccs2)cn1	tim23-1 inh 51 | tim23-1 confirm 43
O=C1C2CC=CCC2C(=O)N1c1ncn[nH]1 (stereo unspecified)	none
COc1cccc(NC(=S)N2c3ccccc3CC2C)c1 (stereo unspecified)	none
CCC(C(=O)OCC(=O)N(C)c1c(N)n(Cc2ccccc2)c(=O)[nH]c1=O)c1ccccc1 (stereo unspecified)	none (no result: PfHsp90 yeast 2)
Cc1ccccc1OCC(=O)NCCCNC(=O)c1ccccn1	none
O=C(COC(=O)C1=COCCO1)Nc1ccccc1	none
CCN(CC)CCNC(=O)CCc1nnc2ccc(N3CCC(C)CC3)nn12	none
O=C(O)CC(NNC(=O)c1ccccc1)C(=O)Nc1ccc([N+](=O)[O-])cc1 (stereo unspecified)	none
CC(C)c1nc(NCCO)c(C#N)c2c1CCCC2	tim23-1 inh 53.5 | tim23-1 confirm 38.7
O=C(NCCCCNC(=O)c1cccnc1Cl)c1cccnc1Cl	none
Cc1ccc(CN2CCN(/N=C/c3cc(Br)cc(Br)c3O)CC2)c(C)c1	none
CC(C)CN1C(=O)c2ccc(NC(=O)c3ccco3)cc2C1=O	tim23-1 inh 52 | tim23-1 confirm 53
O=C(O)c1cc(NN=Nc2cccc([N+](=O)[O-])c2)cc([N+](=O)[O-])c1	none
O=C(NCc1ccccc1)C(c1ccc(F)cc1)N(C(=O)c1csnn1)C1CCCC1 (stereo unspecified)	none
NNC(=O)c1c(O)c2cccc3c2n(c1=O)CCC3	tim23-1 inh 53 | tim23-1 confirm inactive
CN(C)/C=C1/C=C(c2ccccc2)OC1=O	tim23-1 inh 56 | tim23-1 confirm 41
COc1ccc(NC(=O)c2cccs2)cn1	tim23-1 inh 52 | tim23-1 confirm 48
CCc1nnc(N2C(=O)c3ccc(Oc4ccc([N+](=O)[O-])cc4)cc3C2=O)s1	tim23-1 inh 64 | tim23-1 confirm inactive
S=C(Nc1ccc2nsnc2c1)N1CCCCCC1	tim23-1 inh 55 | tim23-1 confirm 40
Clc1ccc(NCc2cccnc2)cc1	none
COc1ccc(C(=O)Nc2nccs2)cc1OC	none
O=Cc1cnc2ccccc2c1-c1ccccc1	tim23-1 inh 63 | tim23-1 confirm 58
Nc1cc(-c2ccccc2)nn1Cc1ccc(Cl)cc1	tim23-1 inh 50 | tim23-1 confirm inactive
CCOC(=O)/C(=C\c1cn(C)c2ccccc12)[N+](=O)[O-]	tim23-1 inh 54 | tim23-1 confirm 58
Cc1ccc(S(=O)(=O)CCc2nnc(NC(=O)c3cnccn3)s2)cc1	none
COc1ccc(-c2nc3ccccn3c2CN2CCN(c3ccccc3F)CC2)cc1	tim23-1 inh 55 | tim23-1 confirm 40
Cc1ccc(NCC(=O)N/N=C\c2ccc([N+](=O)[O-])o2)cc1	tim23-1 inh 55 | tim23-1 confirm 41
Cc1nc(Nc2ccc3c(c2)OCCO3)c2c(C)c(C)sc2n1	tim23-1 inh 55 | tim23-1 confirm 49
COC(=O)CC1COc2ccccc2N1S(=O)(=O)c1ccc(Br)cc1 (stereo unspecified)	tim23-1 inh 53 | tim23-1 confirm inactive
Cn1c(SCC(=O)Nc2ccccc2Cl)nnc1C1CC1	none
Cc1ccc(C(=O)N/N=C\c2ccc(Br)o2)o1	none
CC(=O)N1c2ccc(S(=O)(=O)N3CCCC(C(=O)NC4CCCC(C)C4C)C3)cc2CC1C (stereo unspecified)	none
CC1=NN(c2ccc(Cl)cc2)C(=O)C1C(c1ccccc1O)c1c(C)[nH]n(-c2ccc(Cl)cc2)c1=O (stereo unspecified)	tim23-1 inh 57 | tim23-1 confirm 49
O=C(CCl)Nc1cn(-c2ccccc2)nc1-c1ccccc1	tim23-1 inh 60 | tim23-1 confirm inactive
COc1ccc(/C=N/OCC(=O)N=Nc2c(O)[nH]c3ccc(Br)cc23)cc1	none
CCOc1ccc(Nc2ccc([N+](=O)[O-])c3nonc23)cc1	tim23-1 inh 67 | tim23-1 confirm 61
O=C1NC(=Nc2ccccc2)S/C1=C\c1cccs1	tim23-1 inh 65 | tim23-1 confirm 72
O=Cc1cn[nH]c1-c1ccccc1	none
C=CCc1cccc(CNc2ccc(S(=O)(=O)Nc3nccnc3OC)cc2)c1O	none
CN(C)S(=O)(=O)c1ccc(C(=O)OCn2nnc3ccccc3c2=O)cc1	tim23-1 inh 54 | tim23-1 confirm inactive
N#C/C(=C/c1ccc(N2CCOCC2)o1)c1nc2ccccc2[nH]1	tim23-1 inh 57 | tim23-1 confirm 66
CCOC(=O)CN1C(=O)CC(c2ccc([N+](=O)[O-])cc2)C1=O (stereo unspecified)	tim23-1 inh 66 | tim23-1 confirm 66
Cc1ccccc1-c1nnc(SCC(=O)N(C)C2CCS(=O)(=O)C2)n1C (stereo unspecified)	none
Cc1ccc(NC(=S)NCCc2c[nH]c3ccccc23)cc1	none
O=S(=O)(Cc1ccccc1)N1CCN(Cc2ccc(F)cc2Cl)CC1	none
Cc1cc(C(=O)COC(=O)c2ccc([N+](=O)[O-])o2)c(C)n1CC1CCCO1 (stereo unspecified)	tim23-1 inh 54 | tim23-1 confirm 55
O=C1[C@H]2CCC=C[C@H]2[C@H](c2ccccc2Br)N1Cc1ccccc1	tim23-1 inh 57 (no result: Mot1-301 SUMO) | tim23-1 confirm inactive
CCN(CC)CCn1c2ccccc2c2nc3ccccc3nc21	none
COc1ccc(OC)c(C(=O)c2coc3cc(Br)c(O)c(Br)c23)c1	tim23-1 inh 58 | tim23-1 confirm 46
